From PubChem
ELG1 repair inh = blocks ELG1-dependent DNA repair in HEK293T cells; Potency, µM (series often up to 46.1 µM), for the others: top-dose activity change, negative = inhibition, actives largely listed as inhibitors; AID 504467; hit rate 2.3% among 330,000; HEK293T ELG1-luciferase reporter, luminescence, 16 h; DNA damage induced by 5-fluorouridine; also: nearly all actives have a fitted effect of over 55% in size
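DMSO vehicle served as the neutral condition. Each well held 2,000 cells given 5-fluorouridine plus compound; after 16 hr at 37 °C/5% CO2, ONE-Glo was added and luciferase measured 30 min later.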
ALOX12 inh = inhibitors of human 12S-lipoxygenase ALOX12 | purified 12hLO, xylenol orange hydroperoxide absorbance | Potency, µM (highest dose often 108 µM), without a hit: at the top dose activity change, negative = inhibition, actives largely listed as inhibitors | hit rate 1.1% among 580,000 | AID 1671190
Target sequence (P18054 whole entry, looked up): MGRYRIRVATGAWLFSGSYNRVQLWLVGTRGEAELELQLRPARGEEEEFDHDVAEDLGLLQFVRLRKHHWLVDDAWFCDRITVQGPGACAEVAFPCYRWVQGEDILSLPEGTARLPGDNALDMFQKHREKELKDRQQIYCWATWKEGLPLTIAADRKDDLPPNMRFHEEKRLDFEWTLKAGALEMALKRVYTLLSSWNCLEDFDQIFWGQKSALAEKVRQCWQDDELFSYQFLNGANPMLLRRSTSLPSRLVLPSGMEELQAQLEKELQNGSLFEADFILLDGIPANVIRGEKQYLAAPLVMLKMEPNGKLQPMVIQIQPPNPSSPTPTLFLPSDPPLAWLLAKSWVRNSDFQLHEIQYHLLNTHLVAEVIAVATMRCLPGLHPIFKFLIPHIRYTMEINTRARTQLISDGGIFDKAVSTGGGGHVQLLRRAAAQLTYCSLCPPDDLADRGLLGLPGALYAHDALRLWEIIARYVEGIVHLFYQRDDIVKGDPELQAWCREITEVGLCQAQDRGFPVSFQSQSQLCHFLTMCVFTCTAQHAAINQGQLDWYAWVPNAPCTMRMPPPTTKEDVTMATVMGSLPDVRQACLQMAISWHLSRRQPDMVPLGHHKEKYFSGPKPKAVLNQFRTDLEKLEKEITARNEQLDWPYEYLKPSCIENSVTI
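Hydroperoxide product was detected by ferrous iron/xylenol orange as the 573 to 405 nm absorbance ratio. Arachidonic acid at 40 uM (final) was turned over for 30 min at room temperature by 150 nM human 12hLO, pH 7.0 Hepes buffer, after 15 min compound preincubation.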
RORg inh = blocks mouse ROR gamma transcriptional activity. Drosophila S2 Gal4-RORgamma UAS-luciferase reporter, 20 h. Potency, µM (doses to about 53.6 µM), inactives show top-dose activity change, negative = inhibition, usual class: inhibitors. hit rate 5.4% among 310,000. AID 2551; also: nearly all actives have a fitted effect of over 60% in size
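ROR gamma transcriptional activity was tracked as Gal4-UAS luciferase output in stably transfected Drosophila Schneider cells, with compound added 1 hr before 700 uM copper sulfate induction and a 20 hr ambient-temperature incubation.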
DT40 TDP1 CPT = DT40-hTDP1 cell growth loss with CPT | chicken DT40 Tdp1-/-;hTDP1 cells + 20 nM CPT, ATP luminescence, 48 h | Potency, µM (top dose mostly 46.2 µM), inactives show at the highest dose activity change, negative = growth inhibition, most hits filed as inhibitors | hit rate 12% among 420,000; also: nearly all actives have a fitted effect of over 55% in size
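Cell growth measured by CellTiter-Glo luminescence after a minimum 48 h, 37 C compound exposure with 20 nM CPT in Tdp1-knockout DT40 cells stably expressing hTDP1, seeded 400/well; qHTS titration format.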
VP16 counter = counter-screen for ROR gamma inhibitors: Gal4-VP16 reporter; Drosophila S2 Gal4-VP16 UAS-luciferase, luminescence, 20 h; Potency, µM (top dose mostly 53.6 µM), inactives show at the highest dose activity, negative = inhibition, hits mostly inhibitors; hit rate 3.5% among 310,000; AID 2546;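 also: Gal4-VP16 expression switched on by copper sulfate through the metallothionein promoter; nearly all actives have a fitted effect of over 50% in size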
DT40 TDP1 no CPT = qHTS for Inhibitors of human tyrosyl-DNA phosphodiesterase 1 (TDP1): qHTS in cells in absence of CPT; DT40 Tdp1-/- hTDP1 cells, no CPT, ATP luminescence, 48 h; AID 686978, 2013; hit rate 15% among 420,000; Potency, µM (doses to about 46.2 µM), for inactives: at the top dose activity change, negative = growth inhibition, most hits filed as inhibitors; also: nearly all actives have a fitted effect of over 55% in size
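Stably hTDP1-transfected Tdp1-null chicken DT40 cells were treated with library compounds minus camptothecin and grown for at least 48 hr at 37 °C, after which cellular ATP was quantified by luminescence.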
Numbers without * were called inactive; [ ] = dose if it differs, or a comment. A selection: hits, their analogues and other compounds. The true share with any hit is near 15%. Calls follow the shape of the dose curve; as a rule, active = well fitted curve in the direction sought with a large enough effect; inconclusive = small, poorly fitted or top-dose-only effect, or another doubt; inactive = no such curve, though single readings can be large; an effect the other way counts as inactive or inconclusive. % is scaled to controls: 0 for no effect and ±100 for the full control effect; potency is read from the fitted curve at half-maximal effect.

O=C1NCN(c2ccccc2)C12CCN(C(c1cccs1)c1nnnn1-c1ccc3c(c1)OCCO3)CC2 (stereo unspecified) was read as ALOX12 inh inconclusive, DT40 TDP1 CPT 18µM* and DT40 TDP1 no CPT 16µM*.
`ClC1=C(Cl)C(Cl)(Cl)C(Cl)=C1Cl` gave RORg inh 18µM* and VP16 counter inconclusive.
For CN(C)C(=O)Oc1ccc(OC(=O)N(C)C)cc1 the results were ELG1 repair inh inconclusive, ALOX12 inh 322%, RORg inh 28%, DT40 TDP1 CPT -9%, VP16 counter 2% and DT40 TDP1 no CPT -26%.
Screening O=C1/C(=C/c2cccnc2)SC(=NCc2ccccc2)N1Cc1ccccc1 returned ELG1 repair inh inconclusive, ALOX12 inh 13%, RORg inh inconclusive, DT40 TDP1 CPT 0%, VP16 counter 0% and DT40 TDP1 no CPT -13%.
For CCC(C)n1c(O)c(C=NCCc2ccccc2)c(=O)[nH]c1=S (stereo unspecified) the results were ELG1 repair inh -13%, ALOX12 inh 198%, RORg inh 10µM*, DT40 TDP1 CPT -14%, VP16 counter inconclusive and DT40 TDP1 no CPT -29%.
For COc1ccc(Cl)cc1C(=O)C1CCCN(CCO)C1 (stereo unspecified) the results were ELG1 repair inh 7%, ALOX12 inh 2%, RORg inh 4%, DT40 TDP1 CPT -11%, VP16 counter 2% and DT40 TDP1 no CPT -10%.
For COc1cccc(NC(=O)CN2CC(c3ccccc3)CC2=O)c1 (stereo unspecified) the results were ELG1 repair inh 2%, ALOX12 inh 271%, RORg inh 7%, DT40 TDP1 CPT 10%, VP16 counter 2% and DT40 TDP1 no CPT -21%.
Cc1ccc(-c2nn(Cc3ccccc3)cc2C=O)cc1 was read as ELG1 repair inh inconclusive, ALOX12 inh 2%, RORg inh 26%[10 µM], DT40 TDP1 CPT -8%, VP16 counter inconclusive and DT40 TDP1 no CPT inconclusive.
CC(C)(C)n1nnnc1C(C1CC1)N1CCC2(CC1)C(=O)NCN2c1ccccc1 (stereo unspecified) was read as ALOX12 inh inconclusive, DT40 TDP1 CPT inconclusive and DT40 TDP1 no CPT 16µM*.
CCCCn1c(=O)c(C(=O)Nc2ccccc2N)c(O)c2ccccc21 was read as ELG1 repair inh -15%, ALOX12 inh inactive, RORg inh 5.6µM*, DT40 TDP1 CPT inconclusive, VP16 counter 7.1µM* and DT40 TDP1 no CPT 23µM*.
COc1ccc(Cl)cc1NC(=O)C1CCN(c2nnc(C)c3c(C)n(-c4ccccc4)nc23)CC1 was read as ALOX12 inh -27%, DT40 TDP1 CPT 18µM* and DT40 TDP1 no CPT 15µM*.
For CCCC(CCC)C(=O)OC[N+](C)(C)CCOC(=O)C(O)(c1ccccc1)C1CCCC1 (stereo unspecified) the results were ELG1 repair inh 4%, ALOX12 inh -8%, RORg inh -1%, DT40 TDP1 CPT inconclusive, VP16 counter 9% and DT40 TDP1 no CPT 12µM*.
O=C1CCCCC1CN1CCCCC1 (stereo unspecified) was read as ALOX12 inh -6%, RORg inh 1%, DT40 TDP1 CPT inconclusive, VP16 counter 4% and DT40 TDP1 no CPT -30%.
Screening CCOc1cc(CN2CCN(C(=O)Cc3ccccc3)CC2)ccc1OC returned ELG1 repair inh inconclusive, ALOX12 inh 0.5µM*, RORg inh 8%, DT40 TDP1 CPT -25%, VP16 counter 5% and DT40 TDP1 no CPT inconclusive.
`COc1ccc2c3c([nH]c2c1)C(C)NCC3` (stereo unspecified) gave ELG1 repair inh 0%, ALOX12 inh 189%, RORg inh 22%, DT40 TDP1 CPT 2.6µM*, VP16 counter -8% and DT40 TDP1 no CPT inconclusive.
For O=[N+]([O-])c1ccc(NCCNS(=O)(=O)c2ccccc2)c2ncccc12 the results were ALOX12 inh -4%.
CC[C@]1(C(=O)OC)[C@H]2C(=O)N(Cc3ccccc3)C(=O)[C@H]2[C@H]2CN=C(SCc3ccc(C)cc3)N21 was read as ELG1 repair inh -12%, ALOX12 inh -23%, DT40 TDP1 CPT inconclusive and DT40 TDP1 no CPT 18µM*.
For COc1ccc(-n2c(/C=C3\C(=O)Nc4ccccc43)nc3ccccc3c2=O)cc1 the results were ELG1 repair inh 17%, ALOX12 inh inconclusive, RORg inh -1%, DT40 TDP1 CPT inconclusive, VP16 counter 1% and DT40 TDP1 no CPT inconclusive.
For CCSc1nc2n(n1)C(c1ccc(Cl)cc1Cl)C(C(=O)Nc1ccccc1C)=C(C)N2 (stereo unspecified) the results were ALOX12 inh -11%, DT40 TDP1 CPT 18µM* and DT40 TDP1 no CPT 13µM*.
Screening COc1ccc(N2CCN(C(=O)c3cc(=O)[nH]c4ccccc34)CC2)cc1 returned ELG1 repair inh -1%, ALOX12 inh 8%, RORg inh inconclusive, DT40 TDP1 CPT 5%, VP16 counter -3% and DT40 TDP1 no CPT inconclusive.
CCCS(=O)(=O)N1CC(COC)C2(CCNCC2)C1 (stereo unspecified) was read as ALOX12 inh 41%.
For CN1C(=O)/C(=C\c2ccc(Br)s2)C(=O)NC1=S the results were ELG1 repair inh 25%, ALOX12 inh inconclusive, RORg inh inconclusive, DT40 TDP1 CPT inconclusive, VP16 counter inconclusive and DT40 TDP1 no CPT 16µM*.
For N#CC(C#N)=NNc1ccc(S(=O)(=O)N2CCCC2)cc1 the results were ELG1 repair inh -27%, ALOX12 inh -30%, RORg inh inconclusive, DT40 TDP1 CPT inconclusive, VP16 counter inconclusive and DT40 TDP1 no CPT 16µM*.
Screening O=c1c2ccccc2cnn1Cc1n[nH]c(=S)n1C1CC2CCC1C2 (stereo unspecified) returned ELG1 repair inh inconclusive, ALOX12 inh inconclusive, RORg inh inconclusive, DT40 TDP1 CPT inconclusive, VP16 counter -15% and DT40 TDP1 no CPT 18µM*.
CCC(C)(C)n1nnnc1C(c1cccc(C#N)c1)N1CCN(c2cc(C)ccc2C)CC1 (stereo unspecified) was read as ELG1 repair inh -4%, ALOX12 inh 2%, RORg inh 8%, DT40 TDP1 CPT 16µM*, VP16 counter -7% and DT40 TDP1 no CPT 23µM*.
`Cc1ccccc1-c1ccc2n(c1=O)C[C@H]1C[C@@H]2CN(C(=O)Nc2cccc(F)c2)C1` gave ALOX12 inh 34%[176 µM].
For Cc1c(NC(=O)Nc2cccc(C(F)(F)F)c2)sc2nc3n(c(=O)c12)CCC(C)CC3 (stereo unspecified) the results were ALOX12 inh -19%, DT40 TDP1 CPT 13µM* and DT40 TDP1 no CPT 18µM*.
